Source: PubChem BioAssay (National Center for Advancing Translational Sciences (NCATS))
Tau fluor counter: counter-screen for tau fibril formation inhibitors. tau K18 P301L Alexa594 fluorescence, heparin fibrillization. Potency, µM (highest dose often 57.7 µM), without a hit: at the top dose activity change, negative = decrease. 280,000 compounds, 0.93% hits. AID 1463; further: nearly all actives have a fitted effect of over 55% in size
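Human K18 P301L tau (15 uM unlabeled plus 0.24 uM Alexa 594-labeled, final) in 100 mM sodium acetate pH 7 was mixed with compound and 20 uM heparin and incubated 6 hr at 37 C.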
TRb-SRC2 inh: TRbeta-SRC2 interaction inhibition | P10828 | TRbeta-SRC2 peptide binding, fluorescence polarization; receptor liganded with 1 µM T3 | Potency, µM (doses to about 106 µM), for inactives: at the highest dose activity change, negative = inhibition, usual class: inhibitors | 280,000 compounds, 0.065% hits | AID 1469;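 further: plate controls were bound peptide for no effect and peptide without receptor for full effect; nearly all actives have a fitted effect of over 50% in size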
Target sequence (P10828 whole entry, looked up): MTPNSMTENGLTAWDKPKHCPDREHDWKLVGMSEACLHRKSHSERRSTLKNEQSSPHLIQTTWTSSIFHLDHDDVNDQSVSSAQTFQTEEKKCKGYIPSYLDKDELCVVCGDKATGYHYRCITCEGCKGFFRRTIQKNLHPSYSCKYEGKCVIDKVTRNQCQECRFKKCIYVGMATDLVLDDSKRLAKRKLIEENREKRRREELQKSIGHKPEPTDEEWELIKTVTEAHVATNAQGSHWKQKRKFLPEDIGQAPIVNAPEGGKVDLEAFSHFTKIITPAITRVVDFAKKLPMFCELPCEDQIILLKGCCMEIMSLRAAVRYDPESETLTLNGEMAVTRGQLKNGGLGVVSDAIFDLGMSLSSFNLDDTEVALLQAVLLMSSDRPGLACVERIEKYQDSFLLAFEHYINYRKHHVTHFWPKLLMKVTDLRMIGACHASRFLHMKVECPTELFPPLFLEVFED
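Human TRb ligand-binding domain (0.6 uM) is mixed with 20 nM Texas Red SRC2 peptide and 1 uM T3; after compound addition and 5 hr at ambient temperature, polarization is measured and normalized to unbound and bound controls.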
Tau fibril FP: inhibitors of human tau fibril formation | K18 P301L tau heparin fibrillization, Alexa594 FP, 6 h | Potency, µM (doses to about 57.7 µM), without a hit: at the top dose activity, negative = inhibition, actives largely listed as inhibitors | 280,000 compounds, 0.39% hits; further: nearly all actives have a fitted effect of over 55% in size
Target sequence (P10636 561-689 P618L limits assumed): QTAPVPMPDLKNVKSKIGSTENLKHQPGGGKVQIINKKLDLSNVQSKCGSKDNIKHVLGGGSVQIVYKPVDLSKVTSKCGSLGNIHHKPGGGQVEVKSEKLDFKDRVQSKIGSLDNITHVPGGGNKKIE
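Quantitative HTS format: compounds meet 15 uM recombinant K18 P301L tau and Alexa 594-tau tracer in 100 mM sodium acetate pH 7; 20 uM heparin triggers fibrillization at 37 C over 6 hr; FP gives the signal.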
TexasRed fluor: Texas Red fluorescence interference in TRb-SRC2 counter-screen. Potency, µM (doses to about 106 µM), inactives show at the top dose fluorescence change, negative = quenching. TRb/SRC2 Texas Red total fluorescence interference. 280,000 compounds, 0.29% hits; active means well fitted curve in either direction with a large enough effect; inconclusive means small, poorly fitted or top-dose-only effect
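Flags fluorescent or light-absorbing compounds by total fluorescence, S + 2P, at 555 nm excitation and 632 nm emission. Mixture: 20 nM Texas Red SRC2 peptide, 0.6 uM human TRb LBD, 1 uM T3, 5% DMSO; compound exposure 5 h at ambient temperature.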
RGS12 GoLoco inh: blocks human Gai1 binding to RGS12 GoLoco peptide, red readout. P63096. Gai1:RGS12 GoLoco peptide FP, rhodamine, 10 min. Potency, µM (titrated, usually from 61.6 µM), without a hit: at the highest dose activity, negative = inhibition, hits mostly inhibitors. 230,000 compounds, 0.44% hits. AID 880; active means well fitted inhibition curve with a large enough effect, not every such curve was filed as active; inactive means no such curve, though single readings can be large or run the other way; further: nearly all actives have a fitted effect of over 30% in size
Tau ThT inhib: blocks human tau fibril formation measured by thioflavin T; P10636; recombinant tau K18 P301L, heparin-induced fibrillization, ThT fluorescence; Potency, µM (series often up to 57.4 µM), inactives show at the top dose activity, negative = inhibition, usual class: inhibitors; 270,000 compounds, 2.1% hits; further: nearly all actives have a fitted effect of over 55% in size
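Using a mix of unlabeled (15 uM) and Alexa 594-labeled (0.24 uM) tau K18 P301L, heparin-triggered fibrillization over 6 hr at 37 C was scored by ThT fluorescence.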
The depositor's hits bear a star; ? = inconclusive; · = no result given; [ ] = remark or other dose. Most compounds without a hit are left out; they make up all but 3.2% or so of the library. Unless noted, the call rests on the fitted dose curve; in most records, active means well fitted curve in the direction sought with a large enough effect; inconclusive means small, poorly fitted or top-dose-only effect, or another doubt; inactive means no such curve, though single readings can be large; an effect the other way counts as inactive or inconclusive. Unless noted, on the % scale 0 is the no-effect control and ±100 the full control effect; potency means the concentration at half of the fitted maximal effect.

SMILES | Tau fluor counter | TRb-SRC2 inh | Tau fibril FP | TexasRed fluor | RGS12 GoLoco inh | Tau ThT inhib
COc1cccc(/C=N/c2oc(-c3ccccc3)cc2C#N)c1O | -27% | -12% | 1% | -3% | 16% | 14µM*
COC(=O)[C@@]1(C)CCC[C@@]2(C)c3ccc(O)c(C(C)C)c3CCC21 (stereo partly specified) | 16µM*[quencher] | 6% | -11% | -2% | 2% | ?
Oc1ccccc1C(Sc1nc2ccccc2s1)Sc1nc2ccccc2s1 | · | · | · | · | -5%[14.2 µM] | ·
Cc1ccc(-c2nc3ncccn3c2Nc2ccc3c(c2)OCCO3)cc1 | ? | -4% | 1% | 1% | 2% | ?
O=C(/C=C/c1ccccc1)CC(=O)c1ccccc1O | ? | -3% | ? | -4% | 4% | 13µM*
CCCC[C@@H]1C[C@H]1C(NC(=O)c1ccco1)c1ccccc1 (stereo partly specified) | -5% | -5% | 3% | -5% | 9% | -8%
c1cncc(Nc2nc(-c3cccs3)cs2)c1 | 16µM*[quencher] | -18% | 9% | 0% | 4% | ?
COc1cc(OC)cc(C2=Nn3c(nnc3-c3cccc(OC)c3)SC2)c1 | · | -7% | · | -3% | · | ·
CCNc1ccc(Br)cc(C(=O)/C=C/c2ccc(Cl)cc2Cl)c1=O | -29% | -3% | -15% | -2% | 102% | 16µM*
CCN(CC)c1ccc(NC(=O)Nc2ccc(C(C)=O)cc2)cc1 | 14µM*[quencher] | -7% | 8% | 0% | -4% | ?
N#CC1=C(N)n2c(s/c(=C\c3ccco3)c2=O)=C(C#N)C1c1ccco1 (stereo unspecified) | -27% | -24% | ? | ? | 39% | 20µM*
Cc1ccc(C(C[N+](=O)[O-])Sc2ccc(N)cc2)cc1 (stereo unspecified) | ? | -7% | ? | 0% | 3% | 18µM*
CCCC[C@H](NC(C)=O)C(=O)N[C@H]1CC(=O)NCCCC[C@@H](C(N)=O)NC(=O)[C@H](Cc2c[nH]c3ccccc23)NC(=O)[C@H](CCCN=C(N)N)NC(=O)[C@@H](Cc2ccccc2)NC(=O)[C@H](Cc2cnc[nH]2)NC1=O | · | -3% | · | 4% | · | ·
Cc1nc2cnc(Nc3ccccc3)nc2n(CCc2ccccc2)c1=O | · | · | · | · | 11% | ·
CCOc1cc(C2C(C#N)=C(N)SC(N)=C2C#N)ccc1OCCN1CCOCC1 | -29% | 18% | ? | 5% | 99% | 25µM*
CN1CCc2c(sc3c2C(=O)NC(c2ccc(OC(=O)c4ccc(C(C)(C)C)cc4)cc2)N3)C1 (stereo unspecified) | -19% | -3% | -9% | 13% | · | ?
CCOc1ccc(C=C2SC(=O)N(CCN)C2=O)cc1 | · | -7% | · | 1% | · | ·
CN(C)c1ccc(/C=C2\CCC/C(=C\c3ccccc3)C2=O)cc1 | ? | -7% | -2% | 1% | 281% | 2µM*
Cn1cc(S(=O)(=O)N2CCCC2)cc1C(=O)Nc1ccc(C(F)(F)F)cc1 | 6% | -10% | -13% | 45µM*[quencher] | · | -3%
Cc1[nH]c2ccccc2c(=O)c1C(=O)/C=C/c1ccccc1 | -3% | -3% | -10% | 0% | 11% | ·
NNc1nc2c(Cl)ccc(Cl)c2s1 | 10µM*[quencher] | -6%[53 µM] | ? | -2%[53 µM] | 8% | 11µM*
CCN1C(=O)/C(=C\c2cccs2)C(C(=O)OC)=C1C | -17% | 2% | -5% | -2% | 4% | ?
CC1(OC(=O)C2CCCC2)C(=O)C=C2C=C(c3ccsc3)N(CCc3ccccn3)C=C2C1=O (stereo unspecified) | -19%[11.6 µM] | 1%[11.2 µM] | ? | 2%[11.2 µM] | -14%[14.2 µM] | 4µM*
CN1CCN(c2ncnc3ccc(-c4cccc(NS(C)(=O)=O)c4)cc23)CC1 | · | · | · | · | -4% | ·
COC(=O)C1(C)NC(c2ccco2)C2C(=O)N(c3ccc(F)cc3)C(=O)C21 (stereo unspecified) | 2% | 6% | -3% | -3% | 2% | -3%
SMILES | Tau fluor counter | TRb-SRC2 inh | Tau fibril FP | TexasRed fluor | RGS12 GoLoco inh | Tau ThT inhib
C=C(CCC12O[C@H](C(=O)O)[C@@](O)(C(=O)O)[C@](C(=O)O)(O1)[C@H](OC(=O)/C=C/[C@@H](C)C[C@@H](C)CC)[C@H]2O)[C@@H](OC(C)=O)[C@H](C)Cc1ccccc1 | -3% | -3% | 10% | 1% | -2% | ?
COc1cc(O)c(C(=O)c2ccccc2)cc1O | 13µM*[quencher] | -7% | 14µM* | -4% | -31% | 7.9µM*
Cc1ccc2[nH]c(O)c(N=NC(N)=S)c2c1 | -10% | -2% | -2% | -11% | -2% | ?
FC(F)(F)c1ccc(Cl)c(Cl)c1 | · | 5%[201 µM] | · | 3%[201 µM] | · | ·
Cc1cc(C)c(C#N)c(=N)o1 | -12% | -1% | -17% | -2% | 22µM* | ?
CC(C)[C@H](Nc1ccc(C(F)(F)F)cc1[N+](=O)[O-])C(=O)O | 3% | 2% | 3% | 0% | 12% | -14%
O=C1CC2(CCCC2)CC(=O)N1CCNC[C@H]1COc2ccccc2O1 | -1% | -10% | 0% | 0% | 4% | 4%
COc1ccc(-c2noc(Cn3c(=O)c4ccccc4n(CC(=O)Nc4cccc(C(F)(F)F)c4)c3=O)n2)cc1 | -9% | -10% | 11µM* | 0% | · | ?
CCCCNc1nc(C)nc2c1nc(-c1ccccc1)n2CCCN(CC)CC | -6% | 0% | -5% | -3% | 11% | 2%
Oc1c(N=Nc2ccccn2)ccc2ccccc12 | ? | -2% | ? | -10% | 124% | 4.5µM*
COc1ccc2[nH]c(C)c(CCN(Cc3cccs3)C(=S)Nc3ccc(F)cc3)c2c1 | 7.9µM*[quencher] | -14% | -2% | 0% | 1% | ?
N#Cc1c(NC(=O)CCC(=O)O)ccc2ccccc12 | · | · | · | · | -3%[14.2 µM] | ·
CSc1nsc2nc(=O)c(/C=C3\C(C)=Nc4ccccc43)c(N)n12 | -27% | 5% | -3% | -6% | 43% | ?
CCCCOc1ccc(/C=C2/Sc3ccccc3C2=O)cc1 | ? | -25% | 1% | 0% | 86% | 3.5µM*
O=[N+]([O-])c1ccc2nc(-c3ccncc3)[nH]c2c1 | -15% | -3% | 11% | -2% | -4% | -18%
CCCC(=O)C1=C(c2ccccc2)C(C#N)(C#N)C(C#N)=C1N | ? | ? | ? | 19% | 25% | 28µM*
